How the values were obtained:
Experiment in all cases: DAPPL (digital affinity profiling via proximity ligation, sequencing); 10 mM Tris-HCl pH 7.5, 50 mM NaCl, 1 mM DTT, 4% glycerol, room temperature, 30 min; GST-TFs on glutathione beads, 16-mer random dsDNA library, 0.1% formaldehyde crosslink after washing; high values mean tight binding
Conditions in all cases: protein: recombinant; tags: N-terminal GST; dsDNA, one strand shown
FLI1 = molecular target: T1, FLI1 (Homo sapiens, UniProt Q01543 1-452)
T1 sequence: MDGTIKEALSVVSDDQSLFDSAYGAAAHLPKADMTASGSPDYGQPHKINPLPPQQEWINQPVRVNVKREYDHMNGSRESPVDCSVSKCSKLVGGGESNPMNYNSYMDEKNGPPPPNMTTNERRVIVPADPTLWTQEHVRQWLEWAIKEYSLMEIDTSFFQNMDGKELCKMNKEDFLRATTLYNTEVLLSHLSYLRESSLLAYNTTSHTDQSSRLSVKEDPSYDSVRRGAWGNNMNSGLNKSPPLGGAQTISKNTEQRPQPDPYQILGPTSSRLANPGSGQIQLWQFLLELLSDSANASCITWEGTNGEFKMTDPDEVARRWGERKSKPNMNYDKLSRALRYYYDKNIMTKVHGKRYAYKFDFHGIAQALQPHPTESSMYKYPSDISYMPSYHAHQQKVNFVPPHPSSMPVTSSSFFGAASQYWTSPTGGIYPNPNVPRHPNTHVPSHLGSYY
How it was run: (§1)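 After expression in yeast as GST fusions, human transcription factors were bound to glutathione beads, DNA-barcoded and mixed with a tag-only sample. The pools were incubated with 200 nmole of a 16-mer random double-stranded DNA library in Tris/NaCl/DTT/glycerol buffer (30 min, room temperature), washed and crosslinked with 0.1% formaldehyde. Proximity ligation with BsaI/T4 ligase ran for 1 h at 37 °C, before PCR amplification and sequencing on an Illumina NextSeq500. Binding signal is a hexamer's read frequency for a factor divided by its frequency for the tag-only sample.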

ELK1 = molecular target: T2, ELK1 (Homo sapiens, UniProt P19419 1-428)
T2 sequence: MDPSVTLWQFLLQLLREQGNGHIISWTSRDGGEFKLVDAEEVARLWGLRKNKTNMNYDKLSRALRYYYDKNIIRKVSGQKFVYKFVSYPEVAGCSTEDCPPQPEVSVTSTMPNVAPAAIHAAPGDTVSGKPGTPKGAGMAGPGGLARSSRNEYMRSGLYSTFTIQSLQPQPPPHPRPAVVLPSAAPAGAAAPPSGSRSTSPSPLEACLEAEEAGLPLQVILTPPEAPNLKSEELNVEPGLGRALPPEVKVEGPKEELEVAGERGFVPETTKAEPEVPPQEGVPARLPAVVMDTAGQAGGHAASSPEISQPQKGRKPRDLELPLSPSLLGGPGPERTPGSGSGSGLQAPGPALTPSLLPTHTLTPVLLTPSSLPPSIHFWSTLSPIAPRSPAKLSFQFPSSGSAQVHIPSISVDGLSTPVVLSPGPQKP
How it was run: as §1

GABPA = molecular target: T3, GABPA (Homo sapiens, UniProt Q06546 1-454)
T3 sequence: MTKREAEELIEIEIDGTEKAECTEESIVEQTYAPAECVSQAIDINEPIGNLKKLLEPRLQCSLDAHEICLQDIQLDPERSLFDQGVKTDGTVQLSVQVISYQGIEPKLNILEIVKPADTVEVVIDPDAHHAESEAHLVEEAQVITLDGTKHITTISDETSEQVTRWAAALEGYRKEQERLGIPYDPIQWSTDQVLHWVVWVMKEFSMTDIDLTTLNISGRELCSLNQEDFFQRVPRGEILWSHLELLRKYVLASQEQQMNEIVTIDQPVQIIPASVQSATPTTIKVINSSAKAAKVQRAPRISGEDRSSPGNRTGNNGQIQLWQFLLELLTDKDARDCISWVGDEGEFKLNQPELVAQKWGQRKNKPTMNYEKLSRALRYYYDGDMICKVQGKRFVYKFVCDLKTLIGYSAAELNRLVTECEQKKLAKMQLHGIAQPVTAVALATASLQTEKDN
How it was run: as §1

ERG = molecular target: T4, ERG (Homo sapiens, UniProt P11308 1-479)
T4 sequence: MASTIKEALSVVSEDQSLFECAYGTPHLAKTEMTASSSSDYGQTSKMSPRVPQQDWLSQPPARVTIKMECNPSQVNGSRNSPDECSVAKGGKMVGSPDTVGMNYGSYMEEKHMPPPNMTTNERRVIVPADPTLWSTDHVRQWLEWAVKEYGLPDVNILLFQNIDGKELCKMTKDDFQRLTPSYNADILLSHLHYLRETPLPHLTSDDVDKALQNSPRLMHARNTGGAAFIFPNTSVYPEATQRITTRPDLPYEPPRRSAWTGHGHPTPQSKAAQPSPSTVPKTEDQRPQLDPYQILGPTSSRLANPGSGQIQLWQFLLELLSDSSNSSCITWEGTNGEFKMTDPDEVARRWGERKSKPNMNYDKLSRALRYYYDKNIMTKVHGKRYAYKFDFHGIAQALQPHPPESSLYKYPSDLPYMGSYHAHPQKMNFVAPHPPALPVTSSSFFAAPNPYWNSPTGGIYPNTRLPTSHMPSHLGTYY
How it was run: as §1

ELK3 = molecular target: T5, ELK3 (Homo sapiens, UniProt P41970 1-407)
T5 sequence: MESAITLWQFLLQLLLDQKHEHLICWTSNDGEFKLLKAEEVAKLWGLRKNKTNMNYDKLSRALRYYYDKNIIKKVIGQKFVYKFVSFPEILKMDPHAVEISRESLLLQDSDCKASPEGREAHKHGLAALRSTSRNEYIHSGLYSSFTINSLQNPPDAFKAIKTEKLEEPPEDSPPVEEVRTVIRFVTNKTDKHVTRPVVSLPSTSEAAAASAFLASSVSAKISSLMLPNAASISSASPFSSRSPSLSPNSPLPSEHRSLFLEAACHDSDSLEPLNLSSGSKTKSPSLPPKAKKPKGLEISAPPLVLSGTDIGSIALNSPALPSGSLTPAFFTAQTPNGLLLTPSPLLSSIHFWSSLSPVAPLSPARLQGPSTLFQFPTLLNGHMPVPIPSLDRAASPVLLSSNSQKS
How it was run: as §1

FEV = molecular target: T6, FEV (Homo sapiens, UniProt Q99581 1-238)
T6 sequence: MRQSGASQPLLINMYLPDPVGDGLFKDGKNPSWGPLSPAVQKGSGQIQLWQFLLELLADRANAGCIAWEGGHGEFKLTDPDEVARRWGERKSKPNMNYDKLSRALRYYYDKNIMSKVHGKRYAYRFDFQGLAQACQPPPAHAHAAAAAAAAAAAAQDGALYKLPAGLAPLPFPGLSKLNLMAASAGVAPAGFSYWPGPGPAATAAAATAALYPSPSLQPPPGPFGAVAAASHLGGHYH
How it was run: as §1

ETV3L = molecular target: T7, ETV3L (Homo sapiens, UniProt Q6ZN32 1-361)
T7 sequence: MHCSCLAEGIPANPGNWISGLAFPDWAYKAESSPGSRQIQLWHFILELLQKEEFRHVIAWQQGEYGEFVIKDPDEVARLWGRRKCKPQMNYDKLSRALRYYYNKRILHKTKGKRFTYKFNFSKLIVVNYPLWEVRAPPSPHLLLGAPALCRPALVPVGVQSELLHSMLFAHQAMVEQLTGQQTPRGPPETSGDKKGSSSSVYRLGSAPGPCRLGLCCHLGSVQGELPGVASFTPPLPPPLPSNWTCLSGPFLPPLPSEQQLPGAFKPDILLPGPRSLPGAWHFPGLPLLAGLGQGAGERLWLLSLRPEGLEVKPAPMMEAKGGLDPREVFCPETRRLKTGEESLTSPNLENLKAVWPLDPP
How it was run: as §1

ETS2 = molecular target: T8, ETS2 (Homo sapiens, UniProt P15036 1-469)
T8 sequence: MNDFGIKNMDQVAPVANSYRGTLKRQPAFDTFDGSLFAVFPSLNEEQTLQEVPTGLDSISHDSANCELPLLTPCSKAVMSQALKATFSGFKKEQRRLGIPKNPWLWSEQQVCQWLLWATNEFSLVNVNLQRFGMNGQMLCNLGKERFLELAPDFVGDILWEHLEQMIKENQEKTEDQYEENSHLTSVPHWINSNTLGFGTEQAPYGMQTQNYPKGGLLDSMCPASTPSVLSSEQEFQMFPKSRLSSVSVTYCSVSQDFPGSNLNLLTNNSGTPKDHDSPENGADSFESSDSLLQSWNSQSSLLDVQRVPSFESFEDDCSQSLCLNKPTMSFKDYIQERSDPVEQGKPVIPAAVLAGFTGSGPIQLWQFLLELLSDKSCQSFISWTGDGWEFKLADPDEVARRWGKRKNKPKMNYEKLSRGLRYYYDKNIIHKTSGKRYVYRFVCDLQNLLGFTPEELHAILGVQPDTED
How it was run: as §1

SPDEF = molecular target: T9, SPDEF (Homo sapiens, UniProt O95238 1-335)
T9 sequence: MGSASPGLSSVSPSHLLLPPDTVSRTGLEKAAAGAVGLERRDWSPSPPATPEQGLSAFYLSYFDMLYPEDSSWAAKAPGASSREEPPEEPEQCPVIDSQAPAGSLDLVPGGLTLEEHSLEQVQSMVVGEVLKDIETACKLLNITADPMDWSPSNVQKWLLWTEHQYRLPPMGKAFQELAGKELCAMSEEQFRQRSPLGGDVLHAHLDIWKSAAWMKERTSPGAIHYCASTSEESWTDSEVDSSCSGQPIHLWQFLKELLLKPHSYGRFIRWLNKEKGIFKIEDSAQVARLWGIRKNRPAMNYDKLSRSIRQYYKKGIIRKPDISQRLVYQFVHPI
How it was run: as §1

ETV7 = molecular target: T10, ETV7 (Homo sapiens, UniProt Q9Y603 1-341)
T10 sequence: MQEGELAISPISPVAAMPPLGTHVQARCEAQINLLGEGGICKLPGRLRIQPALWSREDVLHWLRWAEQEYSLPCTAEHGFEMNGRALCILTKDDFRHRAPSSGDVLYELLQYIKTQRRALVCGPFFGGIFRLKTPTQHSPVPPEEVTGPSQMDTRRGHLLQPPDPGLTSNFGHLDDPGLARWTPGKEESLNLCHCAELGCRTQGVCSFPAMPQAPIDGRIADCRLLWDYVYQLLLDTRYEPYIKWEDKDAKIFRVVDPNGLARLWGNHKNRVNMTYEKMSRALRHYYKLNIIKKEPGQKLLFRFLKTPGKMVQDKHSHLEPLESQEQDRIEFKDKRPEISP
How it was run: as §1

ETV3 = molecular target: T11, ETV3 (Homo sapiens, UniProt P41162-2 1-143)
T11 sequence: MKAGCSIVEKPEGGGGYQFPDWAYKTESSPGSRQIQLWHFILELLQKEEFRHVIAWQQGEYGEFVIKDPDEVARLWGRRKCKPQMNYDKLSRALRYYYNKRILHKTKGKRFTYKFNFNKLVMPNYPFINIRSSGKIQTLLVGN
How it was run: as §1

ETV6 = ETV6 (Homo sapiens, UniProt P41212 1-452)
How it was run: as §1

ETV6, sequence (P41212 whole entry): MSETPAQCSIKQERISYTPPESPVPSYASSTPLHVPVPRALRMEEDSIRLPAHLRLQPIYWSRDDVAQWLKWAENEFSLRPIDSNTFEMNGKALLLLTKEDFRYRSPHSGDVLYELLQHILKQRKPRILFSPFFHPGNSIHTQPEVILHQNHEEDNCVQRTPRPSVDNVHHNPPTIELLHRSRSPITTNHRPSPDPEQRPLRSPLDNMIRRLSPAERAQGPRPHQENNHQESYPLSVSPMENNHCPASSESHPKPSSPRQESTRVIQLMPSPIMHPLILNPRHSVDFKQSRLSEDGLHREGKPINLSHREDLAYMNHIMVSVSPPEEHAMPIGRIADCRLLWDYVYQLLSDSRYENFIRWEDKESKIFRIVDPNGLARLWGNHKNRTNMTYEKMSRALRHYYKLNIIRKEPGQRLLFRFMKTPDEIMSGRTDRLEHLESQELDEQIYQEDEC

Sequence	binding signal (FLI1)	binding signal (ELK1)	binding signal (GABPA)	binding signal (ERG)	binding signal (ELK3)	binding signal (FEV)	binding signal (ETV3L)	binding signal (ETS2)	binding signal (SPDEF)	binding signal (ETV7)	binding signal (ETV3)	binding signal (ETV6)
CCGGTG	1.04 fold enrichment (6-mer frequency, TF over GST control)	1.09 fold enrichment (6-mer frequency, TF over GST control)	1.08 fold enrichment (6-mer frequency, TF over GST control)	1.19 fold enrichment (6-mer frequency, TF over GST control)	1.08 fold enrichment (6-mer frequency, TF over GST control)	1.35 fold enrichment (6-mer frequency, TF over GST control)	1.01 fold enrichment (6-mer frequency, TF over GST control)	1.02 fold enrichment (6-mer frequency, TF over GST control)	1.13 fold enrichment (6-mer frequency, TF over GST control)	1.04 fold enrichment (6-mer frequency, TF over GST control)	1.08 fold enrichment (6-mer frequency, TF over GST control)	1.02 fold enrichment (6-mer frequency, TF over GST control)
TGTTGG	1.01 fold enrichment (6-mer frequency, TF over GST control)								1 fold enrichment (6-mer frequency, TF over GST control)			
